# This excerpt belongs to a sample that is enriched for hits.
# Pf Dd2 growth – Plasmodium falciparum Dd2 growth inhibition; P. falciparum Dd2 growth, SYBR Green, 72 h; Potency, µM (doses to about 28.9 µM), for the others: at the top dose activity, negative = inhibition, usual class: inhibitors; 120,000 compounds, 4.3% hits; AID 1347417; active = well fitted inhibition curve with a large enough effect;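 also: plate controls were DMSO vehicle for no effect and reference drug for full effect; nearly all actives have a fitted effect of over 65% in size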
#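 Infected erythrocytes (Dd2, 0.3% parasitemia, 2.5% hematocrit final) are added to compound in RPMI-1640/Albumax II medium, grown 72 h at 37C in low oxygen, then lysed with saponin/Triton-X containing SYBR Green and read by fluorescence.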
# An asterisk follows results filed as active; i = inactive; [ ] = another dose, or the depositor's remark. Potency is read from the fitted curve at half-maximal effect.
SMILES,Pf Dd2 growth
Cc1nnc(-c2cc(-c3cccc(F)c3)ccn2)n1CCc1ccccc1,-11%[44.1 µM]
CCC1(N2CCN(C(=O)COc3cccc(Cl)c3)CC2)CCN(C(=O)NC)C1 (centres undefined),10µM*
c1cncc(-c2ccnc(NCC(c3cccnc3)N3CCCCC3)n2)c1 (centres undefined),-13%
O=C(NCCc1ccc(Cl)cc1)c1nc(-c2ccc(Cl)nc2)c2cnccn12,8.9µM*
Cc1nc(-c2ccc(N(C)C)cc2)cc([C@H]2CN3CC[C@H]2C[C@@H]3COC(=O)Nc2ccc(C(C)C)cc2)n1,4µM*
Cc1ccc2c(CNCc3cccc(Cl)c3)c(C(=O)O)n(Cc3ccc(F)cc3Cl)c2c1,34%
Cc1ccc(-c2nc(CN3C(=O)CN=C(c4ccccc4Cl)c4cc(Cl)ccc43)c(C)o2)cc1,11µM*
CN(Cc1ccccc1)Cc1cc(CC2(NCc3ccccc3)COC2)no1,i
CN(Cc1cccnc1)c1nc2c(c(=O)[nH]1)CCN(Cc1cccc(Cl)c1)CC2,-26%[5.79 µM]
CCOc1ccc(CNC(=O)C2CCN(Cc3cc4ccccc4n3Cc3ccccc3C)CC2)cc1,i
O=C(c1ccco1)n1nc(-c2ccc(Cl)cc2)nc1NCc1ccc(F)cc1,61%
CCC(C)n1c(C(C)NC(=O)OCc2ccccc2)nc2cccnc21 (centres undefined),i
COC(=O)CNC(=O)c1nc(-c2cccc(C(F)(F)F)c2)c2cnccn12,16%
COc1cccc(-c2cc(C3CCN(C(=O)c4ccc(Cl)cc4)CC3)[nH]n2)c1,-22%
COc1ccccc1-c1nc2cc(NC(=O)c3ccccc3Cl)ccc2o1,1%
Cn1cc(S(=O)(=O)c2ccc(Cl)cc2)c(=O)c2cc(F)c(N3CCCCCC3)cc21,14µM*
CCc1cccc(-n2c(=O)c3cccnc3n2CC(=O)Nc2ccc(F)c(C)c2)c1,1.3µM*
O=C1CCC(C(=O)N2CCN(c3ccc(Cl)cn3)CC2)CN1CCc1ccccn1 (centres undefined),-13%
CN1CCN(C(=O)Cc2c[nH]c3ncc(-c4cccc(OC(F)(F)F)c4)cc23)CC1,i
CCNC(=O)CCc1c(CC)nn(-c2ccc(OC)cc2)c1Oc1cccc(F)c1,i
O=C1NC2(CCN(Cc3ccsc3)CC2)Oc2ccccc21,-23%[44.1 µM]
CCc1ccc(CNCc2c(C(=O)O)n(Cc3ccc(C)cc3)c3cc(C)ccc23)cc1,5µM*
O=C(NCCc1csc(-c2cccnc2)n1)C1NCCc2[nH]cnc21 (centres undefined),-14%
COc1cc(C2N=C(N)Nc3nc4ccccc4n32)ccc1OCCC(C)C (centres undefined),-25%
CCCN(C)C(=O)CCc1ccc2c(c1)CN(S(C)(=O)=O)CCO2,i
SMILES,Pf Dd2 growth
CN1CCN(CCCNC(=O)c2cnn(-c3ccccc3)c2C2CCN(C(=O)OC(C)(C)C)CC2)CC1,i
c1ccc(Cn2cc(Cn3ccnc3-c3cc4n(n3)CCNC4)cn2)cc1,-7%
CC(C)CCN1CCOc2cc([S+](=O)([O-])Nc3cccnc3)ccc2C1,i
CC(C)(C)C(=O)N1CCC2(CC1)C(=O)NCN2Cc1ccc(Cl)cc1,i
Cn1nc(-c2ccc3ccccc3c2)cc1[C@H]1CN2CC[C@H]1C[C@@H]2CNS(=O)(=O)c1cccs1,13µM*
Cn1ncc(N2CCC(C(=O)Nc3ccccc3)C2)cc1=O (centres undefined),18%
CCCCN(CCCC)CC(O)Cn1cc(/C=C/C(=O)c2ccccc2)c2ccccc21 (centres undefined),0.89µM*
COCC1(c2n[nH]c(C3CCOCC3)n2)CCC1,-6%
CCOCCOC1CCN(C(=O)c2c[nH]c3ccccc23)CC1,15%
Cn1nccc1C(=O)N1CCC2(CC1)CC(OCC1CC1)CCO2 (centres undefined),24%
Cc1ccc(C)c(-n2cc(CN(C)CCO)c(-c3ccccc3)n2)c1,-18%
Cc1ccc(-n2c(=O)c3cccnc3n2CC(=O)Nc2cccc(C)c2C)cc1,3.5µM*
N#CC1CCN(C(=O)c2nc(-c3ccc(F)cc3)c3cnccn23)CC1,i
Cc1ncc2n1C(=O)N(C1CCN([S+](=O)([O-])c3cccc(C(F)(F)F)c3)CC1)C2,i
Cc1cn2nc(C(=O)N3CCC(NC(=O)c4ccc(F)cc4Cl)CC3)cc2c(=O)[nH]1,i
COc1ccccc1OC1(C(=O)O)CCN(C(=O)C2CC23CCC3)CC1 (centres undefined),-12%
COc1ccc(CN(C)C(=O)Cn2nnnc2CN2CCOCC2)c2cccnc12,-4%
Cc1ccc(S(=O)(=O)NC[C@H]2O[C@@H](CC(=O)N3CCCC3)[C@H](O)[C@@H]2O)cc1,29%[44.1 µM]
COc1ccc(-c2cc(N3CCC(NC(=O)c4cccc(OC(F)(F)F)c4)C3)n[nH]2)cc1 (centres undefined),-8%
COc1cc2c(cc1OC1CCCC1)NC(=O)C21CCN(Cc2ccncc2)CC1,-4%[44.1 µM]
COc1ccc2c(c1)CCc1c(C(=O)Nc3cnn(Cc4ccc(Cl)cc4Cl)c3)noc1-2,7.9µM*
CN(C)CC(=O)N1Cc2ccccc2CC2(CCCCN2C)C1 (centres undefined),-29%
O=C(COc1ccc(Cl)cc1)N1CCc2nn(CC3CC3)c(=O)n2CC1,-6%
CC(C)Cc1cnc(-c2ccccc2)[nH]1,16µM*
O=C1OCCCN1C1CCN([S+](=O)([O-])c2ccccc2)CC1,20%
SMILES,Pf Dd2 growth
O=C(NC(Cc1ccncc1)C1CC(O)C1)c1cccc(N2CCNC2=O)c1 (centres undefined),-2%
COc1cc(Cl)ccc1C(=O)N1C[C@@H](CO)[C@H](c2ccncc2)C1,-9%
Cc1cc(Cl)ccc1NC(=O)N1C[C@@H](F)C[C@H]1C(=O)N1CCc2ccccc2C1,-16%
COc1ccc(C(=O)N[C@H](C)c2onc(-c3ccc(F)cc3)c2C(=O)O)cc1,16%[44.1 µM]
Cc1ccccc1-n1cc(CN(C)Cc2nc(-c3ccc(C(F)(F)F)cc3)no2)cn1,0%
CCOc1ccccc1NC(=O)N1CCCCCCN(C)C(=O)CC1,-24%
O=C(NC1CCCC1)c1ccc(OC2CCN(CCCC(F)(F)F)CC2)c(Cl)c1,1.4µM*
CCN(CC)Cc1cnc2c(C(=O)N3CCC(N4CCCC4)CC3)cnn2c1,0%
CCC(=O)N1CCN(c2nc3c(s2)CC(C(=O)NC2CCCCCC2)CC3)CC1 (centres undefined),-3%
Cc1ccc(S(=O)(=O)N2CCCC(Cn3c(C)nc4cccnc43)C2)cc1F (centres undefined),i
CCc1ccccc1NC(=O)N1CCC(Oc2ncccc2NC)C1 (centres undefined),i
CCc1nc2c(c(-c3ccc(Cl)cc3)n1)CCN(Cc1ccc(F)cc1)CC2,-10%
CCCS(=O)(=O)NC[C@H]1C[C@@H]2CCN1C[C@@H]2c1cc(-c2ccc(OC)c(OC)c2)nc(C)n1,i
Cc1ccc(CNC(=O)Cn2c(-c3cccs3)cc3cc(Cl)ccc32)cc1,-10%
O=C1OCC2(CCN([S+](=O)([O-])c3ccccc3F)C2)N1CCN1CCOCC1 (centres undefined),i
Cc1nc(N2CCN(C)CC2)ncc1C(=O)N1C[C@@H](C)[C@](O)(C2CC2)C1,-5%
Cc1cc(=O)n(CC(=O)Nc2c(C)cccc2C)c(-c2ccc(F)cc2)n1,i
CC(=O)N1CCC(c2nnc3n2CCNC3)CC1,-10%[44.1 µM]

# High-throughput results as filed in PubChem BioAssay.
